Source: PubChem BioAssay (Tox21)
“And” between values parts separate entries of the source, which are not always exact repeats. Identical values can stand only once. Results filed as inconclusive are left out. Where a call stands in place of a potency, no number is given. Where a structure was tested more than once in an assay, its records may differ in their call. The source made the active and inactive calls. Unless noted, the call rests on the fitted dose curve.

Columns and labels:
[1] = Nuclear factor erythroid 2-related factor 2/antioxidant responsive element (Nrf2/ARE) small molecule agonists: qHTS cell viability counter screen in human keratinocytes (AID 1919968; active means well fitted curve in the direction sought with a large enough effect in the repeat runs; an effect the other way counts as inactive or inconclusive; further: nearly all actives have a fitted effect of over 55% in size; further: potency means the concentration at half of the fitted maximal effect)
Outline: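 KeratinoSens HaCaT cells, 1,500/well, preincubated 5 h, then exposed to compounds in DMSO for 23 h at 37 C/5% CO2. Viability read as CellTiter-Fluor fluorescence after 1 h, in the same wells as the ARE-luciferase read.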

[2] = molecular target: KiSS-1 receptor (Homo sapiens) (UniProt Q969F8); assay: Human kisspeptin (KISS1R) small molecule agonists, calcium flux assay in KISS1R-HEK293 cells (AID 1920064; active means well fitted curve in the direction sought with a large enough effect in the repeat runs; an effect the other way counts as inactive or inconclusive)
Sequence of KiSS-1 receptor (Homo sapiens) (Q969F8 whole entry, looked up): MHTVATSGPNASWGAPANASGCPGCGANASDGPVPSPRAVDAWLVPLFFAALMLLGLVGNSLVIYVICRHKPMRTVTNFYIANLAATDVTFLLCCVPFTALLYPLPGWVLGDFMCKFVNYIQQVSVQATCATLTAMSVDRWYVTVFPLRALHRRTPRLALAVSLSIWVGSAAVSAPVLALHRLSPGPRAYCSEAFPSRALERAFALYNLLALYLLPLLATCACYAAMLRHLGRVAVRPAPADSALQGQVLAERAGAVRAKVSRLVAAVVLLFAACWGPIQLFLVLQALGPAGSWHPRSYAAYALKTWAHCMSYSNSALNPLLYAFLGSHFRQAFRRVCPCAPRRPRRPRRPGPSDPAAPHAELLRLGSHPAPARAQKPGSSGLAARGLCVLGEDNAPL
Outline: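 HEK293 cells stably expressing human KISS1R were loaded with calcium dye for 1 h at 37 C, then given compound; fluorescence (Ex/Em 480/540) was read kinetically for 3 min. Fifteen concentrations, triplicate.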

[3] = G protein-coupled receptor (GPCR) small molecule agonists, calcium flux assay: HEK293 wild type cell line counter screen (AID 1920065)
Outline: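 Wild-type HEK293 cells plated 18 h, loaded with calcium dye 1 h at 37 C, then compounds added in agonist mode (ATP as positive control). Kinetic fluorescence Ex/Em 480/540 recorded 3 min at 1 sec intervals; 15 concentrations, triplicate.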

[4] = p53 small molecule agonists, cell-based qHTS assay with human liver microsomes (AID 1963577)
Outline: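 p53RE-bla cells, 4,000/well, compound added after 5 h, with human liver microsomes 0.5 mg/mL and NADPH 0.5 mg/mL final; 16 h at 37 C, then LiveBLAzer 2 h RT, fluorescence.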

[5] = p53 small molecule agonists, cell-based qHTS assay with rat liver microsomes (AID 1963578)
Outline: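 p53RE-bla cells, 4,000/well, pre-incubated 5 h, then given compounds plus rat liver microsomes (0.5 mg/mL final) and NADPH (0.5 mg/mL final). Incubation 16 h at 37 C; beta-lactamase reporter read by LiveBLAzer fluorescence after 2 h at room temperature.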

[6] = p53 small molecule agonists, cell-based qHTS assay with human liver microsomes: qHTS cell viability counter screen (AID 1963579); further: nearly all actives have a fitted effect of over 45% in size; further: potency means the concentration at half of the fitted maximal effect
Outline: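 p53RE-bla cells, 4,000/well, dosed 5 hours after plating, with human liver microsomes (0.5 mg/mL final) plus NADPH (0.5 mg/mL final), 16 hours at 37 C. Viability read as CellTiter-Glo luminescence after 30 min at room temperature.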

[7] = p53 small molecule agonists, cell-based qHTS assay with rat liver microsomes: qHTS cell viability counter screen (AID 1963580); further: nearly all actives have a fitted effect of over 45% in size; further: potency means the concentration at half of the fitted maximal effect
Outline: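 HCT-116 p53RE-bla, 4,000 cells/well, 5 h pre-incubation; cpd + rat liver microsomes 0.5 mg/mL + NADPH 0.5 mg/mL (final); 16 h, 37 C; CellTiter-Glo, 30 min RT; luminescence.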

[8] = p53 small molecule agonists, cell-based qHTS assay: qHTS cell viability counter screen (AID 1963581); further: nearly all actives have a fitted effect of over 45% in size; further: potency means the concentration at half of the fitted maximal effect
Outline: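 p53RE-bla HCT-116 cells, compounds added 5 h after plating and incubated 16 h at 37 C. Cytotoxicity measured in the same wells as intracellular ATP by CellTiter-Glo luminescence after 30 min at room temperature.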

[9] = molecular target: 5-hydroxytryptamine receptor 2A (Homo sapiens) (UniProt P28223); assay: 5-hydroxytryptamine receptor 2A (HTR2A) small molecule antagonists, cell-based qHTS assay (AID 1963586); further: nearly all actives have a fitted effect of over 45% in size; further: potency means the concentration at half of the fitted maximal effect
Sequence of 5-hydroxytryptamine receptor 2A (Homo sapiens) (P28223 whole entry, looked up): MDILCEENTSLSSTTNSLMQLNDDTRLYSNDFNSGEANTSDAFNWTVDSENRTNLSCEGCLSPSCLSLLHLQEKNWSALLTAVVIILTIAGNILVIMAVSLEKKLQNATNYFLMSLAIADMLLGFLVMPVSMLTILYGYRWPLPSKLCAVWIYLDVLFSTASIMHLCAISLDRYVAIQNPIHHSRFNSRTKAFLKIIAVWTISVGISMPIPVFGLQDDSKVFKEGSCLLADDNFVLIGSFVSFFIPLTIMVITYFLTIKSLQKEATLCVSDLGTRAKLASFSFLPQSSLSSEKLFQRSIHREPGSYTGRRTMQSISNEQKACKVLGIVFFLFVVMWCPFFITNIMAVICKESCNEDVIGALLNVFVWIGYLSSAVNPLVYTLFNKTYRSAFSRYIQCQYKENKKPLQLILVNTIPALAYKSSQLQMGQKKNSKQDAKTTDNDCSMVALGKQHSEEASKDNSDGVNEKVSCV
Outline: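 Antagonist-mode intracellular calcium assay: DOI (4 nM) added after 5 min compound pre-incubation at room temperature to dye-loaded HTR2A-CHO cells. Fluorescence followed for 3 min, sampled every second.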

[10] = molecular target: Muscarinic acetylcholine receptor M1 (Homo sapiens) (UniProt P11229); assay: Cholinergic receptor muscarinic 1 (CHRM1) small molecule antagonists, cell-based qHTS assay (AID 1963588); further: nearly all actives have a fitted effect of over 40% in size; further: potency means the concentration at half of the fitted maximal effect
Sequence of Muscarinic acetylcholine receptor M1 (Homo sapiens) (P11229 whole entry, looked up): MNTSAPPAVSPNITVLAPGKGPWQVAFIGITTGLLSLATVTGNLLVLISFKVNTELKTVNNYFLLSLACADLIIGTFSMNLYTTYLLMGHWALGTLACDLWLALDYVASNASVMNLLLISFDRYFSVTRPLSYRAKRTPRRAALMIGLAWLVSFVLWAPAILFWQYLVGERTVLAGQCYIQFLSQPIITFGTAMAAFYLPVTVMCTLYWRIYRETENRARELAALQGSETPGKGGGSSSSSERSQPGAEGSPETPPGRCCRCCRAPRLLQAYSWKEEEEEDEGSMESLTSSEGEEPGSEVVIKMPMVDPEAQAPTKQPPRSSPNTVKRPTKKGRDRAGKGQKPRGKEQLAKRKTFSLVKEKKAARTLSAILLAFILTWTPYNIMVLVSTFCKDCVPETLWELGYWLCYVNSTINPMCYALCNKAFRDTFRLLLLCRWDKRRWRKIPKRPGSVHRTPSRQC
Outline: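 CHRM1-CHO calcium-flux assay, antagonist mode. Cells were seeded 18 h, dye-loaded 1 h at 37 C and given compound for 5 min at RT, then acetylcholine was added at 50nM. FDSS fluorescence was read 3 min; 15 concentrations, three runs.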

[11] = molecular target: Muscarinic acetylcholine receptor M1 (Homo sapiens) (UniProt P11229); assay: Cholinergic receptor muscarinic 1 (CHRM1) small molecule agonists, cell-based qHTS assay (AID 1963589); further: nearly all actives have a fitted effect of over 35% in size
Outline: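 CHO cells stably expressing human CHRM1 were loaded with calcium dye for 1 h at 37 C, then compound was added in agonist mode. Intracellular calcium fluorescence was followed kinetically at 1 s intervals. Fifteen concentrations were tested in three independent runs.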

[12] = molecular target: Beta-2 adrenergic receptor (Homo sapiens) (UniProt P07550); assay: Adrenergic beta2 receptor (ADRB2) small molecule antagonists, cell-based qHTS assay (AID 1963592); further: nearly all actives have a fitted effect of over 50% in size; further: potency means the concentration at half of the fitted maximal effect
Sequence of Beta-2 adrenergic receptor (Homo sapiens) (P07550 whole entry, looked up): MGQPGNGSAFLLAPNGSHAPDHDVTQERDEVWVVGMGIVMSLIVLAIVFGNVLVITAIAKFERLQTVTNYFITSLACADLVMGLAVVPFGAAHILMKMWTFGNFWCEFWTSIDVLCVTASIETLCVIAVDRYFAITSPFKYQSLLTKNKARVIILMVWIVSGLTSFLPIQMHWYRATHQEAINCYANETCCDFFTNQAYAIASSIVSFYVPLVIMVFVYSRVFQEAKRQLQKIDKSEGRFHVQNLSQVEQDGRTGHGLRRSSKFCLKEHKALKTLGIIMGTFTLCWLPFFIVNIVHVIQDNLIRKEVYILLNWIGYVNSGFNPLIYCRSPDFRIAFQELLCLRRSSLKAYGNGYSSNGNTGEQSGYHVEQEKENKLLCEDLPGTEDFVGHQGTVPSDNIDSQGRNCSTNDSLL
Outline: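 Cells (CHO, stable ADRB2 overexpression) incubated 18-20hr at 37C; compounds added from DMSO; agonist mix (1nM isoproterenol, 100uM IBMX, 25uM Ro-20-1724) added; 0.5hr RT; d2-cAMP and anti-cAMP-cryptate added; 1hr RT; 665/615 nm read.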

[13] = molecular target: Beta-2 adrenergic receptor (Homo sapiens) (UniProt P07550); assay: Adrenergic beta2 receptor (ADRB2) small molecule agonists, cell-based qHTS assay (AID 1963593);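 further: CHO cells stably overexpressing human ADRB2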
Outline: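 CHO cells stably over-expressing ADRB2 were plated overnight at 37C, then dosed with compounds plus a stimulation mix containing 100uM IBMX and 25uM Ro-20-1724 for 0.5hr at room temperature. cAMP was measured by HTRF competition, 1hr.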

[14] = molecular target: D(2) dopamine receptor (Homo sapiens) (UniProt P14416); assay: Dopamine D2 receptor (DRD2) small molecule agonists, cell-based qHTS assay (AID 1963594); further: nearly all actives have a fitted effect of over 35% in size
Sequence of D(2) dopamine receptor (Homo sapiens) (P14416 whole entry, looked up): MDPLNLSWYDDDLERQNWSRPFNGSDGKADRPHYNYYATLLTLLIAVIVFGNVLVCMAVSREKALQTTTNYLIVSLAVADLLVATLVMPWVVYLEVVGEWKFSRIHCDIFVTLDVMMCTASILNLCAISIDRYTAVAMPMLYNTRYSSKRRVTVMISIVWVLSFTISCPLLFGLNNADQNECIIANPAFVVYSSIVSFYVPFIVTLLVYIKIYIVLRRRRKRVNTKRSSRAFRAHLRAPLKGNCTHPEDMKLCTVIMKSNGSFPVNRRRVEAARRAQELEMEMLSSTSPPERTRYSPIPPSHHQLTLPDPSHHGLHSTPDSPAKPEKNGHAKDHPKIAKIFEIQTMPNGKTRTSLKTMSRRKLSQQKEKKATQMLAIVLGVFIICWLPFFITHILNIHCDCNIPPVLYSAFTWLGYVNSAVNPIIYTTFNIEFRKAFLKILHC
Outline: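 cAMP accumulation in DRD2-HEK293 cells measured by HTRF after 1 h detection; compounds added 10 min before NKH477 (200nM […]) forskolin-analogue stimulation, 30 min at room temperature, with Ro20-1724 present at 0.1 mM final.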

[15] = molecular target: D(2) dopamine receptor (Homo sapiens) (UniProt P14416); assay: Dopamine D2 receptor (DRD2) small molecule antagonists, cell-based qHTS assay (AID 1963595; active means well fitted inhibition curve with a large enough effect in the signal ratio in the repeat runs, with a control signal flat; the % refers to the signal ratio; further: potency means the concentration at half of the fitted maximal effect)
Outline: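 Cells were plated and grown for 24 h at 37 °C. Ro20-1724 (0.1 mM final) went in first, then compound for 10 min. NKH477 (200 nM) with quinpirole (12 nM) followed for 30 min at RT, then HTRF detection reagents for 1 h.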

[16] = p53 small molecule agonists, cell-based qHTS assay (AID 1963582; active means well fitted activation curve with a large enough effect in the signal ratio in the repeat runs, not every such curve was filed as active; the % refers to the signal ratio)
Outline: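 p53RE-bla reporter cells, compounds added in DMSO after 5 h plating, incubated 16 h at 37 C. Beta-lactamase read via 2 h room-temperature LiveBLAzer B/G FRET substrate, fluorescence intensity.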

[17] = molecular target: 5-hydroxytryptamine receptor 2A (Homo sapiens) (UniProt P28223); assay: 5-hydroxytryptamine receptor 2A (HTR2A) small molecule agonists, cell-based qHTS assay (AID 1963587); further: nearly all actives have a fitted effect of over 30% in size; further: potency means the concentration at half of the fitted maximal effect
Outline: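 Kinetic calcium-flux fluorescence (2 min, 1 sec intervals) after compound addition in agonist mode. HTR2A-CHO cells were cultured 18 h, then dye-loaded 1 h at 37 C.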

[18] = cAMP Responsive Elements (CRE) small molecule agonists, cell-based qHTS assay (AID 1963590)
Outline: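 CRE-bla HEK 293T cells, 2,000/well in DMEM with 10% dialyzed FBS and 25 mM HEPES, pre-incubated 18 h at 37 C, then exposed to compound 3 h at 37 C. Beta-lactamase reporter read with LiveBLAzer B/G FRET substrate after 2 h at room temperature.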

[19] = cAMP Responsive Elements (CRE) small molecule antagonists, cell-based qHTS assay (AID 1963591; active means well fitted inhibition curve with a large enough effect in the signal ratio in the repeat runs, not every such curve was filed as active; the % refers to the signal ratio)
Outline: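 CRE-bla HEK293T cells plated 18 h, then given compound plus NKH477 at 0.25 uM final for 3 h at 37C. Beta-lactamase reporter read with LiveBLAzer B/G FRET substrate after 2 h at room temperature.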

[20] = molecular target: Gonadotropin-releasing hormone receptor (Homo sapiens) (UniProt P30968); assay: Human gonadotropin-releasing hormone receptor (GnRHR) small molecule agonists, calcium flux assay in GnRHR-HEK293 cells (AID 1920063); further: nearly all actives have a fitted effect of over 35% in size
Sequence of Gonadotropin-releasing hormone receptor (Homo sapiens) (P30968 whole entry, looked up): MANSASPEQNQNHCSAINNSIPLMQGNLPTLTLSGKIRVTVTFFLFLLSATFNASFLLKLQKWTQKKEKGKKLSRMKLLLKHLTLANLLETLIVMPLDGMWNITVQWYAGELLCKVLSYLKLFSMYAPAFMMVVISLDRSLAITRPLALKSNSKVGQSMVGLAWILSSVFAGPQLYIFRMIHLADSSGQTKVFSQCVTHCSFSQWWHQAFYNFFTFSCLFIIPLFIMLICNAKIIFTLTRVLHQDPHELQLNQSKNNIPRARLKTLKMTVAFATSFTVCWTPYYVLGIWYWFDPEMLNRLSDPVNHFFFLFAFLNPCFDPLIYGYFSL
Outline: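 HEK293 cells stably expressing human GnRHR were dye-loaded for 1 h at 37 C. Compound was added in agonist mode and fluorescence (Ex/Em 480/540) recorded kinetically for 3 min. Fifteen concentrations, triplicates.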

| SMILES | Potency [1] | Potency [2] | Potency [3] | Potency [4] | Potency [5] | Potency [6] | Potency [7] | Potency [8] | Potency [9] | Potency [10] | Potency [11] | Potency [12] | Potency [13] | Potency [14] | Potency [15] | Potency [16] | Potency [17] | Potency [18] | Potency [19] | Potency [20] |
| --- | --- | --- | --- | --- | --- | --- | --- | --- | --- | --- | --- | --- | --- | --- | --- | --- | --- | --- | --- | --- |
| C#CCOS(=O)OC1CCCCC1Oc1ccc(C(C)(C)C)cc1 (stereo not given) | 68.7 µM (active) and inactive | inactive | inactive | inactive | inactive | inactive | inactive | inactive | inactive | inactive | inactive | inactive | inactive | inactive | inactive and 54.5 µM (active) |  |  |  |  |  |
| Cc1cccc(C)c1NC(=O)CN1CCCC1=O | inactive | inactive | inactive | inactive | inactive | inactive | inactive | inactive | inactive | inactive | inactive | inactive | inactive | inactive | inactive | inactive | inactive | inactive | inactive |  |
| Oc1ccc(Cl)cc1Cc1ccccc1 | 43.3 µM (active) and 31 µM (active) | inactive | inactive | inactive | inactive | inactive and 41.3 µM (active) | 45.7 µM (active) and inactive | inactive | inactive | inactive |  | 61.9 µM (active) and inactive | inactive | inactive | inactive | inactive | 44.2 µM (active) and inactive | inactive | inactive |  |
| CC(O)CCO (stereo not given) | inactive | inactive | inactive | inactive | inactive | inactive | inactive | inactive | inactive | inactive |  | inactive | inactive | inactive |  |  | inactive | inactive | inactive |  |
| CC(C)C1(C)N=C(c2nc3ccccc3cc2C(=O)O)NC1=O (stereo not given) | inactive | inactive | inactive | inactive | inactive | inactive | inactive | inactive | inactive | inactive | inactive | inactive |  | inactive |  | inactive | inactive | inactive | inactive |  |
| COS(=O)(=O)c1ccc(C)cc1 | inactive | inactive | inactive | inactive | inactive | inactive | inactive | inactive | inactive | inactive | inactive |  |  | inactive | inactive | inactive | inactive | inactive | inactive |  |
| CCCCCCCCCCCCCCn1cc[n+](C)c1 | 13.7 µM (active) and 27 µM (active) and inactive | inactive | inactive | inactive | inactive | 40.9 µM (active) and 40.3 µM (active) and inactive | 16.3 µM (active) and 32.1 µM (active) and inactive | 28.9 µM (active) and inactive | inactive | 1.88 µM (active) and inactive | inactive | inactive | inactive | inactive | inactive |  | 21.9 µM (active) and 30.6 µM (active) and inactive |  | inactive |  |
| N#CCc1ccccc1 | inactive | inactive | inactive | inactive | inactive | inactive | inactive | inactive | inactive | inactive | inactive | inactive |  | inactive | inactive | inactive |  | inactive | inactive |  |
| CC(C)(C#N)N=NC(C)(C)C#N | inactive | inactive | inactive | inactive | inactive |  | inactive |  | inactive | inactive | inactive | inactive | inactive | inactive | inactive | inactive | inactive | inactive | inactive |  |
| Oc1c(Cl)c(Cl)c(Cl)c(Cl)c1Cl | 30 µM (active) | inactive | inactive | inactive | inactive | inactive | inactive | inactive | 23.2 µM (active) and inactive | inactive | inactive | inactive | inactive | inactive |  |  | inactive |  | inactive |  |
| CC(NC(C)(C)C)C(=O)c1cccc(Cl)c1 (stereo not given) | inactive | inactive | inactive | inactive | inactive | inactive | inactive | inactive |  |  |  | inactive |  | inactive | inactive | inactive |  |  | inactive | inactive |
| CCN(C)N=O | inactive | inactive | inactive | inactive | inactive | inactive | inactive | inactive | inactive | inactive | inactive | inactive |  | inactive | inactive | inactive | inactive | inactive | inactive | inactive |
| Cc1cnc[nH]1 | inactive | inactive | inactive | inactive | inactive | inactive | inactive | inactive |  | inactive | inactive | inactive | inactive | inactive | inactive | inactive | inactive | inactive |  | inactive |
| O=C(Cl)OCc1ccccc1 | inactive | inactive | inactive | inactive | inactive | inactive | inactive | inactive | inactive | inactive | inactive | inactive | inactive | inactive | inactive |  | inactive | inactive |  | inactive |
| CCNc1nc(NC(C)(C)C)nc(SC)n1 | inactive | inactive | inactive | inactive | inactive | inactive | inactive | inactive | inactive | inactive | inactive | inactive |  | inactive | inactive | inactive |  | inactive |  | inactive |
